Screening results from PubChem.
Only a selection was taken, and hits are over-represented in it overall.
Pf Dd2 inh: qHTS Primary assay for Inhibitors of Plasmodium falciparum Dd2 growth in vitro; P. falciparum Dd2 growth, SYBR Green, 72 h; Potency, µM (highest dose often 28.9 µM), for the others: top-dose activity, negative = inhibition, hits mostly inhibitors; actives 4.3% (n = 120,000); active = well fitted inhibition curve with a large enough effect;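 also: plate controls were DMSO vehicle for no effect and reference drug for full effect; nearly all actives have a fitted effect of over 65% in size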
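Infected erythrocytes (Dd2, 0.3% parasitemia, 2.5% hematocrit final) are added to compound in RPMI-1640/Albumax II medium, grown 72 h at 37C in low oxygen, then lysed with saponin/Triton-X containing SYBR Green and read by fluorescence.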
* hit, by the source's call; [ ] = another dose, or the depositor's remark. Potency is read from the fitted curve at half-maximal effect.

What do the screens show for `Cc1ccc(Cn2cnc3nc4c(cc3c2=O)CCCC4)cc1`?
Pf Dd2 inh: -24%

What do the screens show for `C#CCN(C)C(=O)[C@@H]1CCCN1[C@@H](C(=O)NC)c1ccccc1`?
Pf Dd2 inh: -8%[44.1 µM]

What do the screens show for `CC(C)(O)C#Cc1ccc(CN2CCCC(CCC(=O)Nc3ccccc3F)C2)s1` (centres undefined)?
Pf Dd2 inh: -7%

Results for O=C([C@@H]1C[C@H](F)CN1S(=O)(=O)c1ccc(F)cc1F)N1CCCCC1 ?
Pf Dd2 inh: 41%

How did COc1cccc(-c2noc(-c3ccc(NCCn4cccn4)nc3)n2)c1OC do in these assays?
Pf Dd2 inh: 13µM*

Results for Fc1ccc(CN2Cc3[nH]cnc3C[C@H]2c2nc(-c3ccc(F)c(Cl)c3)no2)cc1 ?
Pf Dd2 inh: 11µM*

Results for COc1cccc(N2CCN(C(=O)c3cnn(C(C)(C)C)c3C3CCN(C(=O)OC(C)(C)C)CC3)CC2)c1 ?
Pf Dd2 inh: 13µM*

How did O=C(NCC1CCOCC1)Nc1cc(F)cc(F)c1 do in these assays?
Pf Dd2 inh: -24%

How did COCCOC1CCOC2(CCN(C(=O)c3cnccn3)CC2)C1 (centres undefined) do in these assays?
Pf Dd2 inh: 43%

Results for CCCN(CCC)CCCNC(=O)C1CCN(c2nc3ccc(CC)cc3s2)CC1 ?
Pf Dd2 inh: 7.1µM*

How did CCOC(=O)c1ccc(Nc2cc(-c3ccccc3)nc(C)n2)cc1 do in these assays?
Pf Dd2 inh: -24%

How did COc1cccc(CN2CCCn3nc(C)c(-c4cnccc4C)c32)c1 do in these assays?
Pf Dd2 inh: -9%[44.1 µM]

What do the screens show for `COCCNC(=O)c1nc2c(o1)CCN(Cc1ccc(OC)cc1)CC2`?
Pf Dd2 inh: -16%[44.1 µM]

What do the screens show for `COc1cccc(C(=O)N2CCC(C(NC(=O)c3ccccc3)C(=O)NCc3ccco3)CC2)c1` (centres undefined)?
Pf Dd2 inh: 8.9µM*

How did O=C(c1cccc2nccnc12)N1CCC2(CC1)CC(N1CCCC1)CCO2 (centres undefined) do in these assays?
Pf Dd2 inh: 9%

What do the screens show for `CC(C)c1nncn1C1CCN(S(=O)(=O)c2ccc(C(F)(F)F)cc2)CC1`?
Pf Dd2 inh: -22%

How did O=C1CCC(C(=O)N2CCN(Cc3ccc(F)cc3)CC(O)C2)=NN1 (centres undefined) do in these assays?
Pf Dd2 inh: 2%

How did O=C(Nc1ccc2ncnc(N3CCCC3)c2c1)c1ccc(F)cc1Cl do in these assays?
Pf Dd2 inh: inactive

How did COCCn1c(C)cc(C(=O)N2CCc3nn(CCOC)c(=O)n3CC2)c1C do in these assays?
Pf Dd2 inh: 29%

How did Cc1ccc(Cn2c(C3CCN(C(=O)c4ccc(C#N)cc4)CC3)n[nH]c2=O)cc1 do in these assays?
Pf Dd2 inh: inactive

How did CC(C)[C@@H]1CN(C(=O)c2ccc(=O)n(C)n2)C[C@H]1NS(=O)(=O)N(C)C do in these assays?
Pf Dd2 inh: 0%

What do the screens show for `CCc1nnc2ccc(NCc3ccc(F)cc3)nn12`?
Pf Dd2 inh: 7.1µM*

How did COc1ccc(-c2noc(-c3nc(-c4cccnc4)no3)n2)cc1OC do in these assays?
Pf Dd2 inh: 2%

Results for CN(C)c1ccc(CN2Cc3[nH]cnc3C[C@H]2c2nc(-c3ccccc3)no2)cc1 ?
Pf Dd2 inh: -15%[44.1 µM]

Results for CCOc1ccc(C2C(C(=O)Nc3ccccc3)=C(C)Nc3nc(-c4ccccc4Cl)nn32)cc1OC (centres undefined) ?
Pf Dd2 inh: 8.9µM*

How did O=C(CCC1CCCN(Cc2cccn2-c2ccccn2)C1)Nc1ccccc1F (centres undefined) do in these assays?
Pf Dd2 inh: 7.9µM*

Results for CCOC(=O)c1ccc(N2CC3=C(C2=O)C(c2ccc(OC)cc2)NC(=O)N3C)cc1 (centres undefined) ?
Pf Dd2 inh: 44%

What do the screens show for `COc1ccc(Br)c2c1-c1nc(NC(=O)c3ccccc3SC)sc1C2`?
Pf Dd2 inh: -5%

What do the screens show for `O=C(CN1CCCC1=O)N1CCC(C2CCNC2)CC1` (centres undefined)?
Pf Dd2 inh: 19%

How did O=C1CS(=O)(=O)C2(C(=O)N(Cc3ccccc3Cl)c3ccccc32)N1c1ccc(F)cc1 (centres undefined) do in these assays?
Pf Dd2 inh: 5.6µM*

How did Cn1cc(-c2cnc(Nc3ccncc3)c3c2CCO3)cn1 do in these assays?
Pf Dd2 inh: -1%[44.1 µM]

What do the screens show for `CCC(=O)N1CCC(N2CC(OC)C23CCOCC3)CC1` (centres undefined)?
Pf Dd2 inh: 2%

How did CN(Cc1cccn1C)C(=O)Cc1ccc(F)cc1 do in these assays?
Pf Dd2 inh: 11%[44.1 µM]

What do the screens show for `COc1cccc(-c2cc(C3CCN(C(=O)c4cc(C)ccc4C)CC3)[nH]n2)c1`?
Pf Dd2 inh: -8%

Results for COc1ccc(C)cc1NC(=O)N1CCCC2(C1)Nc1cccnc1NC2=NC1CCCC1 (centres undefined) ?
Pf Dd2 inh: 1.3µM*

How did COc1ccc(-c2ccc(COc3ccc4c(cnn4CCC(=O)O)c3)cc2)c(Cl)c1 do in these assays?
Pf Dd2 inh: inactive

Results for COc1ccccc1-c1cc(-c2cccs2)nc2c(C)noc12 ?
Pf Dd2 inh: inactive

Results for COc1cccc(-c2ccc(S(=O)(=O)N3CCSCC3)cc2)n1 ?
Pf Dd2 inh: -25%

Results for O=C1NCCCCCCN(C(=O)Cc2cccc(F)c2)[C@H]2CCC[C@@H]12 ?
Pf Dd2 inh: -1%

How did O=C(c1ccoc1)N1CCC(Nc2cccn3ncnc23)CC1 do in these assays?
Pf Dd2 inh: -18%

What do the screens show for `CCN(CC)C(=O)[C@@H]1CCC[C@@H](NC(=O)Nc2c(C)noc2C)CN(C)C(=O)C1`?
Pf Dd2 inh: 27%[44.1 µM]

How did CN1C[C@H](NCC2CC2)CCC[C@@H](C(=O)NC2CCOCC2)CC1=O do in these assays?
Pf Dd2 inh: 3%[44.1 µM]

How did CCOC(=O)c1c(NC(=O)c2ccc(S(=O)(=O)N(C)C)cc2)sc2c1CCN(C)C2 do in these assays?
Pf Dd2 inh: inactive

What do the screens show for `Cc1ncc(CO)c(CN2CCCC3(Cc4ccccc4CNC3=O)C2)c1O` (centres undefined)?
Pf Dd2 inh: -3%

What do the screens show for `COc1ccc(-c2ccc3c(N)c(C(=O)Nc4cccc(C)c4)sc3n2)cc1`?
Pf Dd2 inh: -13%

What do the screens show for `O=C(COc1ccc(Cl)cc1Cl)Nc1cccc2cccnc12`?
Pf Dd2 inh: 11%

What do the screens show for `CCN(CC)C(=O)C(C)[C@@H]1CC[C@@]2(C)CC[C@H](NC(=O)CC(C)(C)C)[C@@H](C)[C@@H]2[C@H]1O` (some centres undefined)?
Pf Dd2 inh: inactive

Results for CCC(Oc1ccccc1)C(=O)Nc1cccc(OCc2cc(=O)n3cccc(C)c3n2)c1 (centres undefined) ?
Pf Dd2 inh: inactive

How did CN(C(=O)Cc1ccc(F)cc1)C1CCCc2ccccc21 (centres undefined) do in these assays?
Pf Dd2 inh: 16µM*

Results for CCCCOc1c(CNC(C)c2ncccc2C)cccc1OC (centres undefined) ?
Pf Dd2 inh: 5.6µM*

Results for c1cncc(C2=NOC3(CCN(C4CCCCC4)CC3)C2)c1 ?
Pf Dd2 inh: 21%[44.1 µM]

What do the screens show for `Cc1nn2c(c1-c1ccccc1OCc1ccccc1)N(C(=O)C(C)C)CCC2`?
Pf Dd2 inh: inactive

Results for COc1c(C)cc(C)cc1CN1CCC2(CC1)C(C(=O)O)CC(=O)N2C (centres undefined) ?
Pf Dd2 inh: 1%
